Consider 16 molecules from PubChem BioAssay (NCATS).

Molecules are shown by their SMILES. Inconclusive results are not listed. A number with no mark means an inactive call. The source made the active and inactive calls. The call rests on the fitted dose curve; in most records, active means well fitted cell-killing curve with a large enough effect; inconclusive means small, poorly fitted or top-dose-only effect; inactive means flat fitted curve, though single readings scatter.
On the % scale 0 is the no-effect control and ±100 the full control effect.

The nature of the assay: Cell Viability - LYMP2-010 (AID 981). Further: nearly all actives have a fitted effect of over 55% in size. Particulars: LYMP2-010 lymphoblastoid cell viability, qHTS; series mostly up to 92.2 µM; activity, negative = cytotoxicity: at the top concentration. The source says:
NIH Chemical Genomics Center [NCGC]
NIH Molecular Libraries Screening Centers Network [MLSCN]
National Institutes of Environmental Health Sciences [NIEHS]
National Toxicology Program [NTP]
We have developed a 1536-well cell-based assay for quantitative high throughput screening (qHTS) against a number of cell lines to determine in vitro cytotoxicity of small molecules. This particular assay uses a human lymphoblastoid cell line (LYMP2-010) purchased from Coriell Institute for Medical Research.
NCGC Assay Protocol Summary:
The CellTiter-Glo luminescent cell viability assay (Promega) is a homogeneous method to measure the number of viable cells in culture. The end point readout of this assay is based on quantitation of intracellular ATP, an indicator of metabolic activity, using the luciferase reaction. Luciferase catalyzes the oxidation of beetle Luciferin to oxyluciferin and light in the presence of ATP. The luminescent signal is proportional to amount of ATP present.
Using the CellTiter-Glo luminescent cell viability assay, the amount of cellular ATP was measured in the lymphoblastoid cell line with complete culture medium following compound treatment for 24 hours. The assay was performed in opaque white Kalypsys 1536-well plates. In the screen, tetraoctylammonium bromide was used as positive control. Library compounds were measured for their ability to cause acute toxicity in the cell line, as reflected by a decrease in intracellular ATP levels, in a concentration-dependent manner. […] AC50 values were determined from concentration-response data modeled with the standard Hill equation.
qHTS protocol for CellTiter Glo lymphoblastoid cellular assay
[Step] [Parameter] [Value] [Description]
1. Reagent; 5 uL; 2500 lymphoblastoid cells/well
2. Time; 5 hr; 37 C incubation
4. Controls; 23 nL; Tetraoctylammonium bromide 6.4pM to 92 uM
5. Time; 24 hr; 37 C incubation
6. Reagent; 5 uL; CellTiter Glo reagent
7. Time; 30 min; Room Temperature
8. Detection; Luminescence; Viewlux plate reader
Keywords: cell viability, cytotoxicity, lymphoblastoid cell line, luminescence, NTPHTS, NTPHTS_NCGC, NIEHS, DSSTox, MLSMR, MLSCN, NIH Roadmap, qHTS, NCGC
For orientation: In qHTS, concentration-response curves come from the screen itself.
On to `N[C@@H](Cc1c[nH]c2ccc(O)cc12)C(=O)O`, for which the “activity, negative = cytotoxicity” value is -29.1%.

`Nc1c2c(nc3ccccc13)CCCC2`: the “activity, negative = cytotoxicity” value is -20.4%.

For `COc1ccc2c(c1)c(CC(=O)O)c(C)n2C(=O)c1ccc(Cl)cc1`, the “activity, negative = cytotoxicity” value is -7.09%.

For `CCC1(c2ccccc2)C(=O)NCNC1=O`, the “activity, negative = cytotoxicity” value was 0.437%.

As for `Cn1c(=O)c2c(ncn2C)n(C)c1=O`, the “activity, negative = cytotoxicity” value was -13.7%.

As for `Cc1ccc(-c2cc(C(F)(F)F)nn2-c2ccc(S(N)(=O)=O)cc2)cc1`, the “activity, negative = cytotoxicity” value was -2.99%.

Take `COc1ccc2[nH]cc(CCNC(C)=O)c2c1`: the “activity, negative = cytotoxicity” value was 7.84%.

Take `NCCS(=O)(=O)O`: the “activity, negative = cytotoxicity” value was -3.23%.

For `Cc1cn([C@H]2C=C[C@@H](CO)O2)c(=O)[nH]c1=O`, the molecule was called inactive.

On to `Clc1ccc(C(c2ccccc2Cl)C(Cl)Cl)cc1` (stereo unspecified), for which the “activity, negative = cytotoxicity” value is -18.7%.

On to `NS(=O)(=O)c1cc2c(cc1Cl)NCNS2(=O)=O`, for which the “activity, negative = cytotoxicity” value is -10.8%.

As to `CC(C)NCC(O)c1ccc(O)c(O)c1` (stereo unspecified), the “activity, negative = cytotoxicity” value was -26.4%.

Take `Nc1ccn([C@H]2CC[C@@H](CO)O2)c(=O)n1`: the “activity, negative = cytotoxicity” value was -3.2%.

Turning to `CC(C)C(=O)Nc1ccc([N+](=O)[O-])c(C(F)(F)F)c1`, the “activity, negative = cytotoxicity” value was -13.5%.

Turning to `Cn1c(=O)c2[nH]cnc2n(C)c1=O`, the “activity, negative = cytotoxicity” value was -9.81%.

With `Cc1cn([C@H]2C[C@H](N=[N+]=[N-])[C@@H](CO)O2)c(=O)[nH]c1=O`, the “activity, negative = cytotoxicity” value was -8.61%.
